Test [1] can be described thus: NCI Yeast Anticancer Drug Screen. Data for the rad50 strain (AID 155).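 Note: 0% = growth of vehicle-only cultures of the same strain.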 To be noted: S. cerevisiae rad50 strain growth inhibition; at 50.0 µM; stronger effect = higher value. The method, boiled down: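 Vehicle-treated cultures provide the reference for the growth inhibition reported for compound-exposed, repair-deficient yeast.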
Test [2] can be described thus: NCI Yeast Anticancer Drug Screen. Data for the mec2-1 strain (AID 157). The settings on record: S. cerevisiae mec2-1 strain, at 50.0 µM, stronger effect = higher value. An outline of the steps: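 Test agents were screened against the mec2-1 yeast strain, with defined DNA repair or cell cycle alteration. Growth was scored as inhibition against vehicle-only controls.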
Test [3] in a line: NCI Yeast Anticancer Drug Screen. Data for the sgs1 mgt1 strain (AID 161).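 Note: 0% = growth of cultures given vehicle only.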 The settings on record: S. cerevisiae sgs1 mgt1 strain, at 50.0 µM, stronger effect = higher value. An outline of the steps:
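Genetically altered yeast, compound exposure, growth inhibition relative to vehicle.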

Test [4] can be described thus: NCI Yeast Anticancer Drug Screen. Data for the cln2 rad14 strain (AID 165).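 Note: 0% = growth equal to vehicle treated cultures.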 To be noted: S. cerevisiae cln2 rad14 strain, at 50.0 µM, stronger effect = higher value. The method, boiled down: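 Growth of compound-exposed yeast (cln2 rad14 genotype) measured and expressed as inhibition relative to vehicle.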
Test [5] is described as follows: NCI Yeast Anticancer Drug Screen. Data for the bub3 strain (AID 167). The settings on record: S. cerevisiae bub3 mutant strain, at 50.0 µM, stronger effect = higher value. An outline of the steps: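 Mutant yeast screening strain plus compound; vehicle-treated cultures serve as the 0% inhibition reference.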
Test [6] in a line: NCI Yeast Anticancer Drug Screen. Data for the mlh1 rad18 strain (AID 175). To be noted: S. cerevisiae mlh1 rad18 strain growth inhibition; at 50.0 µM; stronger effect = higher value. An outline of the steps: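 In this whole-cell yeast screen, a strain with altered DNA damage repair is challenged with compound, and its growth is measured against matched vehicle-treated controls.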

Compounds without any hit were thinned out: in the full panel of roughly 79,000, 15% have a hit. Unmarked numbers belong to inactive results. Calls of active or inactive are those of the source. Cut-off read from the data, not from the text of the source: active = growth inhibition above about 70%; inactive = the rest.

`O=C(OCc1ccccc1)/C(c1ccccc1)=[N+]1/C(=S)Nc2ccc([N+](=O)[O-])cc21`: the growth inhibition in test [1] was 3%; in test [2], -5%; in test [3], 1.6%; in test [4], 3.8%; in test [5], 13.9%; in test [6] it was 7.9%.
With `CCOC(=O)C(CC)N1C(=O)c2ccccc2S1(=O)=O` (stereo not drawn), the growth inhibition is -16.1% in test [1]; -10.5% in test [2]; -12.4% in test [3]; 48.2% in test [4]; 33.5% in test [5]; -12.6% in test [6].
As to `CN(C)c1ccc(Cc2ccc(N(C)C)cc2)cc1`, the growth inhibition in test [1] was -4.1%; in test [2], -6.3%; in test [3], -16.9%; in test [4] it was -23.6%; in test [5] it was 10.4%; in test [6] it was 7%.
As for `CCOC(=O)/C(O)=C(\C#N)c1cc(C)ccc1C`, the growth inhibition is -7.5% in test [1]; -14.6% in test [2]; -2.7% in test [3]; 0.45% in test [4]; -0.45% in test [5]; 10.8% in test [6].
For `CC(=O)Nc1ccccc1O`, the growth inhibition was -4.75% in test [1]; -15.2% in test [2]; -0.85% in test [3]; -18.3% in test [4]; 0.35% in test [5]; 14.2% in test [6].
On to `Cc1noc2cccc(OCc3ccccc3)c12`, for which the growth inhibition is -32.2% in test [1]; -40.5% in test [2]; 5.4% in test [3]; -0.6% in test [4]; 17.4% in test [5]; -9.2% in test [6].
Regarding `CCOC(=O)c1ncn(C2OC(CO)C(O)C2O)c1N` (stereo not drawn), the growth inhibition in test [1] is 19.5%; in test [2], 1.6%; in test [3], 31.4%; in test [4], 12.3%; in test [5], 14.2%; in test [6] it was 25.2%.
Turning to `COc1ccc([N+](=O)[O-])c(C#N)c1`, the growth inhibition in test [1] was 5.95%; in test [2] it was -2.2%; in test [3], 3.35%; in test [4], -9.75%; in test [5], -9.4%; in test [6], -46.6%.
Take `CC(C)(Oc1ccc(C(=O)c2ccc(Cl)cc2)cc1Cl)C(=O)N1CCN(CCO)CC1`: the growth inhibition is -18.9% in test [1]; -8.65% in test [2]; 15.9% in test [3]; 12.3% in test [4]; 11.3% in test [5]; 12.9% in test [6].
`CC1SC2=NC3=C(c4ccccc4C3=O)C(c3ccc(Br)cc3)N2C1=O` (stereo not drawn): the growth inhibition in test [1] was -37.5%; in test [2], -15.9%; in test [3], -36.3%; in test [4] it was -15.8%; in test [5], -37%; in test [6] it was -32.8%.
Take `CC1=C(Br)C(=O)C(c2c(C)cc(C)cc2C)=C(Br)C1=O`: the growth inhibition in test [1] was 97.5% (active); in test [2], 98% (active); in test [3], 98.2% (active); in test [4] it was 92.8% (active); in test [5], 97.5% (active); in test [6], 98.5% (active).
As to `CN(C)CCOc1ccccn1`, the growth inhibition in test [1] was 9.45%; in test [2], -27.4%; in test [3], -5.35%; in test [4] it was 7.75%; in test [5], -21.7%; in test [6] it was 0.3%.
For `O=C(Cc1ccccc1)NC(CSCc1ccccc1)C(=O)O` (stereo not drawn), the growth inhibition was 9.85% in test [1]; 19.2% in test [2]; -15% in test [3]; -39.1% in test [4]; 10.8% in test [5]; 40.2% in test [6].
Take `CCCc1cc(-c2ccc(-c3cc(CCC)c(C=O)[nH]3)s2)[nH]c1C=O`: the growth inhibition is -19% in test [1]; -19.6% in test [2]; -31% in test [3]; -4.9% in test [4]; -20.1% in test [5]; -46.9% in test [6].
Regarding `CCOC(=O)C(CCC(C)(C)SCc1ccccc1)(NC(C)=O)C(=O)OCC`, the growth inhibition in test [1] was 25.8%; in test [2] it was -1.15%; in test [3], 1.45%; in test [4] it was 16.7%; in test [5], 2.15%; in test [6], 5.6%.
Take `O=c1[nH]cc(SSc2c[nH]c(=O)[nH]c2=O)c(=O)[nH]1`: the growth inhibition in test [1] was 13.4%; in test [2], 15.7%; in test [3] it was 4.2%; in test [4] it was -25.3%; in test [5], 29.9%; in test [6], 12.9%.
With `COC(=O)c1nc(N)nc(C(=O)OC)c1C(=O)c1ccc([N+](=O)[O-])cc1`, the growth inhibition is -20.9% in test [1]; -23.6% in test [2]; -37% in test [3]; -22% in test [4]; -44.8% in test [5]; -41% in test [6].
`Nc1cccc(/C=C/c2cccc([N+](=O)[O-])c2)c1`: the growth inhibition in test [1] is 18.2%; in test [2] it was 37.5%; in test [3], 12.8%; in test [4] it was 4%; in test [5] it was 60.3%; in test [6] it was 30.2%.
`CC(=Nc1ccccc1)NO`: the growth inhibition in test [1] is 1.9%; in test [2] it was 14%; in test [3] it was 3.7%; in test [4], 3.5%; in test [5] it was -8.1%; in test [6], 2.1%.
With `COC(=O)CCBr`, the growth inhibition in test [1] is -19.8%; in test [2], 8.15%; in test [3], 28.8%; in test [4] it was -18.2%; in test [5], -1.9%; in test [6], 3.5%.
Regarding `Cc1c(Cl)cccc1NC(=O)OCCCc1ccccc1`, the growth inhibition is 1.5% in test [1]; 10.2% in test [2]; 15.6% in test [3]; -9.45% in test [4]; 9.35% in test [5]; 10.2% in test [6].
With `C(=C1/NC(c2ccccc2)=Nc2ccccc21)/c1ccccc1`, the growth inhibition in test [1] is 24.3%; in test [2], -0.5%; in test [3], 10.9%; in test [4] it was 37.6%; in test [5], 4.85%; in test [6], 29.8%.
`CS/C(=N/N=C/c1ccc2ccccc2n1)SS/C(=N/N=C\c1ccc2ccccc2n1)SC`: the growth inhibition was -8.05% in test [1]; 13.8% in test [2]; -12.4% in test [3]; -19.9% in test [4]; -0.3% in test [5]; -39.9% in test [6].
As for `CN(C)C1C(=O)C(C(=O)NCN2CCCC2)=C(O)C2(O)C(=O)C3=C(O)c4c(O)cccc4C(C)(O)C3CC12` (stereo not drawn), the growth inhibition in test [1] was 2.75%; in test [2] it was -4.7%; in test [3], -10.2%; in test [4], -27.9%; in test [5], -26.9%; in test [6], 21.4%.
Consider `CC(C)C1NC(=O)CC(c2ccccc2)N(N=O)C1c1ccccc1` (stereo not drawn), for which the growth inhibition in test [1] was -29.3%; in test [2] it was -9%; in test [3], -4.85%; in test [4], -14.9%; in test [5] it was -5.9%; in test [6], -16.8%.
Regarding `O=C(c1ccccc1)C(Br)C(Br)c1ccc([N+](=O)[O-])cc1` (stereo not drawn), the growth inhibition in test [1] was 14.7%; in test [2], 39.9%; in test [3] it was 31.4%; in test [4], 24.2%; in test [5], -1.9%; in test [6], 21.6%.
In the case of `Nc1ccc2cc(S(=O)(=O)O)cc(O)c2c1`, the growth inhibition was 28.8% in test [1]; -4.55% in test [2]; -34.5% in test [3]; -85.8% in test [4]; 6.85% in test [5]; 15.2% in test [6].
Take `Cc1cc2nc(Oc3ccccc3)nc(=O)n2o1`: the growth inhibition in test [1] was 2.3%; in test [2], 0.4%; in test [3], 6.7%; in test [4] it was -2.05%; in test [5], 11.8%; in test [6] it was -9.2%.
Turning to `CC(C)(C#N)CCCCC(C)(C)C#N`, the growth inhibition in test [1] is 3.1%; in test [2], 0.7%; in test [3], 1.2%; in test [4], 11.8%; in test [5], 12.4%; in test [6], 3.8%.
On to `COc1ccc(C(c2cc3c(cc2O)OCO3)N2CCCC2)cc1` (stereo not drawn), for which the growth inhibition in test [1] is 17%; in test [2], -0.5%; in test [3], 15.9%; in test [4], -25.1%; in test [5], 12.1%; in test [6] it was 21.2%.
Regarding `O=[N+]([O-])c1ccc(N=Cc2ccccc2O)cc1`, the growth inhibition in test [1] is -19.7%; in test [2], -8.05%; in test [3], -23.6%; in test [4], 4.3%; in test [5], 8.05%; in test [6], -6.9%.
Take `NC(=S)Nc1c(Cl)cc(Cl)cc1Cl`: the growth inhibition is 44% in test [1]; -8.9% in test [2]; 33.4% in test [3]; 8.6% in test [4]; 17.3% in test [5]; 12.3% in test [6].
`N=C(CN1CCCCC1)N1CCCCC1`: the growth inhibition is -2.5% in test [1]; -15.3% in test [2]; -5.15% in test [3]; -58.1% in test [4]; 10.2% in test [5]; 12.6% in test [6].
Turning to `Cc1ccc(N2CCN(C(=O)c3ccccc3)CC2)cc1`, the growth inhibition in test [1] is -16.9%; in test [2], 1.55%; in test [3], -2.45%; in test [4], -13.6%; in test [5], 16.5%; in test [6], -9.35%.
As to `O=P(c1ccccc1)(c1ccccc1)N1CC1c1ccccc1` (stereo not drawn), the growth inhibition in test [1] was 8.95%; in test [2], 12.9%; in test [3] it was 3.2%; in test [4], -3.45%; in test [5], 4.6%; in test [6], 10.1%.
As for `Nc1cc(=O)n(C2CC(O)C(CO)O2)cn1` (stereo not drawn), the growth inhibition is 7.25% in test [1]; 2.05% in test [2]; 11.5% in test [3]; 1.95% in test [4]; -13.3% in test [5]; 5.6% in test [6].
`Cc1cccc(NC(=S)NC2CCCCC2)c1`: the growth inhibition in test [1] is 2.75%; in test [2], 11.7%; in test [3], -3.1%; in test [4], 12.7%; in test [5], 7%; in test [6] it was 9.4%.
On to `CNC(=O)OCC1=CC(=O)C=C(OC)C1=O`, for which the growth inhibition in test [1] is 7.3%; in test [2], -14.9%; in test [3], 18.4%; in test [4], 14.4%; in test [5] it was 2.45%; in test [6], 9%.

For the origin of these results see PubChem BioAssay (NCI).
